{"source": "the supplement of paper PMC8728848", "binders": {"B1": {"name": "PX9961C-bth-497-22-497 (Bacteroides thetaiotaomicron) (protein)", "chain": "DWLDLNTTSSVETGQAIVTLDDAQIALNGIYRLASGHSYYGDNYWYYGDCRAADVQARITKGDGKRVSPYYEYNVLASDNLNIVLPWNTVYKVIRQTNNLIQKIESGSIQSSDTKELNRIKSEALVMRGLSLFNLTRLFGMPYTNDKGASLGVPIETSPSDPTHKPSRSTVAQCYEQVVSDMSNALSGLRQETSNGYINYWAAQALLSRVYLNMGEYQKAYDAATDVIKNNGGRYQLYSYEEYPNVWGQDFQSESLFELYITLSEPSGGTGGEGAPMVYANEATVDWNNLILSEDFLNLLNEDPKDVRHCLTKESVIENNTGLPAAAMHEKVYLAKFPGKTGDDPKTNNICIIRLSEVYLNAAEAGLKKGTDIEEAQGYLNDIISRRTTDTSQQVSTETFTLDRILKERRKELVGEGEVFYDYLRNGLAIERKGSWHLETLKASNAQKIEATDLRIALPIPQSEIDANPNIQQNPR"}}, "assay_in_all_cases": "glycan array binding signal (z-score within array); higher = stronger binding", "details_in_all_cases": "glycan notation: IUPAC condensed, linker removed", "key": {"[1]": {"target": "Fuc(a1-2)Gal(b1-3)GalNAc(a1-3)[Fuc(a1-2)]Gal(b1-4)GlcNAc", "outline": "(§1)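 Negative Z-scores can be read as non-binding. The Z-score is calculated within each array and then averaged across arrays of one protein sequence at different concentrations or buffers and across linkers. Arrays, 3228 in all, were curated from the Consortium for Functional Glycomics database and kept only where the protein sequence was available.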"}, "[2]": {"target": "Fuc(a1-2)Gal(b1-3)GlcNAc(b1-3)[Fuc(a1-2)Gal(b1-3)GlcNAc(b1-6)]GalNAc", "outline": "as §1"}, "[3]": {"target": "Fuc(a1-2)Gal(b1-4)[Fuc(a1-3)]GlcNAc(b1-3)Gal(b1-4)[Fuc(a1-3)]GlcNAc(b1-3)Gal(b1-4)[Fuc(a1-3)]GlcNAc", "outline": "as §1"}, "[4]": {"target": "Fuc(a1-2)Gal(b1-4)[Fuc(a1-3)]GlcNAc(b1-3)[Neu5Ac(a2-6)Gal(b1-4)GlcNAc(b1-6)]Gal(b1-4)Glc", "outline": "as §1"}, "Fuc(a1-2)Gal6S(b1-4)Glc": {"target": "Fuc(a1-2)Gal6S(b1-4)Glc", "outline": "as §1"}, "[5]": {"target": "Fuc(a1-2)[Gal(a1-3)]Gal(b1-3)GalNAc", "outline": "as §1"}, "[6]": {"target": "Fuc(a1-2)[Gal(a1-3)]Gal(b1-3)GlcNAc(b1-2)Man(a1-3)[Fuc(a1-2)[Gal(a1-3)]Gal(b1-3)GlcNAc(b1-2)Man(a1-6)]Man(b1-4)GlcNAc(b1-4)GlcNAc", "outline": "as §1"}, "[7]": {"target": "Fuc(a1-2)[Gal(a1-3)]Gal(b1-4)GlcNAc(b1-3)[Fuc(a1-2)[Gal(a1-3)]Gal(b1-4)GlcNAc(b1-6)]GalNAc", "outline": "as §1"}, "[8]": {"target": "Fuc(a1-2)[Gal(a1-3)]Gal(b1-4)[Fuc(a1-3)]GlcNAc(b1-3)GalNAc", "outline": "as §1"}, "[9]": {"target": "Fuc(a1-2)[GalNAc(a1-3)]Gal(b1-3)GlcNAc", "outline": "as §1"}, "[10]": {"target": "Fuc(a1-3)[Gal(b1-4)]GlcNAc(b1-2)Man", "outline": "as §1"}, "[11]": {"target": "Fuc(a1-3)[Gal(b1-4)]GlcNAc(b1-6)GalNAc", "outline": "as §1"}, "[12]": {"target": "Fuc(a1-3)[GalNAc(b1-4)]GlcNAc", "outline": "as §1"}, "[13]": {"target": "Gal(a1-3)Gal(b1-4)GlcNAc(b1-3)GalNAc", "outline": "as §1"}, "[14]": {"target": "Gal(a1-3)[Gal(a1-4)]Gal(b1-4)GlcNAc", "outline": "as §1"}, "[15]": {"target": "Gal(b1-3)GalNAc(a1-3)[Fuc(a1-2)]Gal(b1-4)GlcNAc", "outline": "as §1"}, "[16]": {"target": "Gal(b1-3)GlcNAc(b1-2)[Gal(b1-3)GlcNAc(b1-6)]Man(a1-6)[Gal(b1-3)GlcNAc(b1-2)Man(a1-3)]Man(b1-4)GlcNAc(b1-4)GlcNAc", "outline": "as §1"}, "[17]": {"target": "Gal(b1-3)GlcNAc(b1-6)GalNAc", "outline": "as §1"}, "[18]": {"target": "Gal(b1-3)[Fuc(a1-4)]GlcNAc(b1-6)GalNAc", "outline": "as §1"}, "[19]": {"target": "Gal(b1-4)GalNAc(a1-3)[Fuc(a1-2)]Gal(b1-4)GlcNAc", "outline": "as §1"}, "[20]": {"target": "Gal(b1-4)GlcNAc(b1-2)Man(a1-6)Man(b1-4)GlcNAc(b1-4)GlcNAc", "outline": "as §1"}, "[21]": {"target": "Gal(b1-4)GlcNAc(b1-3)Gal(b1-4)GlcNAc(b1-2)Man(a1-3)[Gal(b1-4)GlcNAc(b1-3)Gal(b1-4)GlcNAc(b1-2)Man(a1-6)]Man(b1-4)GlcNAc(b1-4)GlcNAc", "outline": "as §1"}, "[22]": {"target": "Gal(b1-4)GlcNAc(b1-3)Gal(b1-4)GlcNAc(b1-2)[Gal(b1-4)GlcNAc(b1-3)Gal(b1-4)GlcNAc(b1-6)]Man(a1-6)[Gal(b1-4)GlcNAc(b1-3)Gal(b1-4)GlcNAc(b1-2)Man(a1-3)]Man(b1-4)GlcNAc(b1-4)GlcNAc", "outline": "as §1"}, "[23]": {"target": "Gal(b1-4)GlcNAc(b1-3)Gal(b1-4)GlcNAc(b1-2)[Gal(b1-4)GlcNAc(b1-3)Gal(b1-4)GlcNAc(b1-6)]Man(a1-6)[Gal(b1-4)GlcNAc(b1-3)Gal(b1-4)GlcNAc(b1-2)Man(a1-3)]Man(b1-4)GlcNAc(b1-4)[Fuc(a1-6)]GlcNAc", "outline": "as §1"}, "[24]": {"target": "Gal(b1-4)GlcNAc(b1-3)Gal(b1-4)GlcNAc(b1-3)Gal(b1-4)GlcNAc(b1-3)Gal(b1-4)GlcNAc(b1-2)[Gal(b1-4)GlcNAc(b1-3)Gal(b1-4)GlcNAc(b1-3)Gal(b1-4)GlcNAc(b1-3)Gal(b1-4)GlcNAc(b1-6)]Man(a1-6)[Gal(b1-4)GlcNAc(b1-3)Gal(b1-4)GlcNAc(b1-3)Gal(b1-4)GlcNAc(b1-3)Gal(b1-4)GlcNAc(b1-2)Man(a1-3)]Man(b1-4)GlcNAc(b1-4)[Fuc(a1-6)]GlcNAc", "outline": "as §1"}, "[25]": {"target": "Gal(b1-4)GlcNAc(b1-3)Gal(b1-4)GlcNAc(b1-3)Gal(b1-4)GlcNAc(b1-3)Gal(b1-4)GlcNAc(b1-3)Gal(b1-4)GlcNAc(b1-2)[Gal(b1-4)GlcNAc(b1-3)Gal(b1-4)GlcNAc(b1-3)Gal(b1-4)GlcNAc(b1-3)Gal(b1-4)GlcNAc(b1-3)Gal(b1-4)GlcNAc(b1-6)]Man(a1-6)[Gal(b1-4)GlcNAc(b1-3)Gal(b1-4)GlcNAc(b1-3)Gal(b1-4)GlcNAc(b1-3)Gal(b1-4)GlcNAc(b1-3)Gal(b1-4)GlcNAc(b1-2)Man(a1-3)]Man(b1-4)GlcNAc(b1-4)[Fuc(a1-6)]GlcNAc", "outline": "as §1"}, "[26]": {"target": "Gal(b1-4)GlcNAc(b1-6)Gal(b1-4)GlcNAc", "outline": "as §1"}, "Gal3S(b1-3)GlcNAc": {"target": "Gal3S(b1-3)GlcNAc", "outline": "as §1"}, "Gal3S4S(b1-4)GlcNAc": {"target": "Gal3S4S(b1-4)GlcNAc", "outline": "as §1"}}, "note": "The entries come from a sample that favours the strongest signals as a whole.", "data": [{"binder": "B1", "values": [{"measurement": "glycan array binding signal (z-score)", "setting": "[1]", "result": -0.6}, {"measurement": "glycan array binding signal (z-score)", "setting": "[2]", "result": 0.12}, {"measurement": "glycan array binding signal (z-score)", "setting": "[3]", "result": -0.517}, {"measurement": "glycan array binding signal (z-score)", "setting": "[4]", "result": -0.648}, {"measurement": "glycan array binding signal (z-score)", "setting": "Fuc(a1-2)Gal6S(b1-4)Glc", "result": -0.078}, {"measurement": "glycan array binding signal (z-score)", "setting": "[5]", "result": -0.3}, {"measurement": "glycan array binding signal (z-score)", "setting": "[6]", "result": 1.08}, {"measurement": "glycan array binding signal (z-score)", "setting": "[7]", "result": -0.459}, {"measurement": "glycan array binding signal (z-score)", "setting": "[8]", "result": -0.284}, {"measurement": "glycan array binding signal (z-score)", "setting": "[9]", "result": -0.776}, {"measurement": "glycan array binding signal (z-score)", "setting": "[10]", "result": 1.56}, {"measurement": "glycan array binding signal (z-score)", "setting": "[11]", "result": 0.511}, {"measurement": "glycan array binding signal (z-score)", "setting": "[12]", "result": 0.598}, {"measurement": "glycan array binding signal (z-score)", "setting": "[13]", "result": -0.646}, {"measurement": "glycan array binding signal (z-score)", "setting": "[14]", "result": 2.48}, {"measurement": "glycan array binding signal (z-score)", "setting": "[15]", "result": -0.307}, {"measurement": "glycan array binding signal (z-score)", "setting": "[16]", "result": 14.1}, {"measurement": "glycan array binding signal (z-score)", "setting": "[17]", "result": -0.427}, {"measurement": "glycan array binding signal (z-score)", "setting": "[18]", "result": -0.101}, {"measurement": "glycan array binding signal (z-score)", "setting": "[19]", "result": -0.203}, {"measurement": "glycan array binding signal (z-score)", "setting": "[20]", "result": -0.302}, {"measurement": "glycan array binding signal (z-score)", "setting": "[21]", "result": 1.26}, {"measurement": "glycan array binding signal (z-score)", "setting": "[22]", "result": 2.36}, {"measurement": "glycan array binding signal (z-score)", "setting": "[23]", "result": 2.08}, {"measurement": "glycan array binding signal (z-score)", "setting": "[24]", "result": -0.171}, {"measurement": "glycan array binding signal (z-score)", "setting": "[25]", "result": 7.33}, {"measurement": "glycan array binding signal (z-score)", "setting": "[26]", "result": -0.211}, {"measurement": "glycan array binding signal (z-score)", "setting": "Gal3S(b1-3)GlcNAc", "result": -0.219}, {"measurement": "glycan array binding signal (z-score)", "setting": "Gal3S4S(b1-4)GlcNAc", "result": 0.105}]}]}
